{
  "source": "the supplement of paper PMC4466140",
  "binders": {"B1": {"name": "unnamed (peptide)", "chain": "RVRKTHVPASKRPSG"}},
  "data": [
    {"target": "ScBbc1", "assay": "SPOT peptide array binding signal intensity (averaged, normalized) (arbitrary units (background-subtracted, floor 0; scale differs between SH3 domains)); higher = stronger binding of the SH3 domain to the peptide", "method_in_brief": "(§1)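 The binding signal is the normalized, background-subtracted spot intensity averaged over replicates; its arbitrary units differ between domains. It was obtained by incubating 10 μg/ml GST-fused SH3 domains from four yeast species overnight at 4°C in TBS-based blocking buffer on cellulose membranes with synthetic 15-mer peptides, cysteines replaced by serines, then detecting with anti-GST antibody, HRP anti-mouse secondary and luminol.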", "values": [
      {"binder": "B1", "SPOT peptide array binding signal intensity": 15.5}
    ]},
    {"target": "ScBem1-D1", "assay": "SPOT peptide array binding signal intensity (averaged, normalized) (arbitrary units (background-subtracted, floor 0; scale differs between SH3 domains)); higher = stronger binding of the SH3 domain to the peptide", "method_in_brief": "as §1", "values": [
      {"binder": "B1", "SPOT peptide array binding signal intensity": 51}
    ]},
    {"target": "ScBzz1-D1", "assay": "SPOT peptide array binding signal intensity (averaged, normalized) (arbitrary units (background-subtracted, floor 0; scale differs between SH3 domains)); higher = stronger binding of the SH3 domain to the peptide", "method_in_brief": "as §1", "values": [
      {"binder": "B1", "SPOT peptide array binding signal intensity": 7.5}
    ]},
    {"target": "ScBzz1-D2", "assay": "SPOT peptide array binding signal intensity (averaged, normalized) (arbitrary units (background-subtracted, floor 0; scale differs between SH3 domains)); higher = stronger binding of the SH3 domain to the peptide", "method_in_brief": "as §1", "values": [
      {"binder": "B1", "SPOT peptide array binding signal intensity": "≤ 0"}
    ]},
    {"target": "ScCyk3", "assay": "SPOT peptide array binding signal intensity (averaged, normalized) (arbitrary units (background-subtracted, floor 0; scale differs between SH3 domains)); higher = stronger binding of the SH3 domain to the peptide", "method_in_brief": "as §1", "values": [
      {"binder": "B1", "SPOT peptide array binding signal intensity": 51}
    ]},
    {"target": "ScFus1", "assay": "SPOT peptide array binding signal intensity (averaged, normalized) (arbitrary units (background-subtracted, floor 0; scale differs between SH3 domains)); higher = stronger binding of the SH3 domain to the peptide", "method_in_brief": "as §1", "values": [
      {"binder": "B1", "SPOT peptide array binding signal intensity": 117}
    ]},
    {"target": "ScHof1", "assay": "SPOT peptide array binding signal intensity (averaged, normalized) (arbitrary units (background-subtracted, floor 0; scale differs between SH3 domains)); higher = stronger binding of the SH3 domain to the peptide", "method_in_brief": "as §1", "values": [
      {"binder": "B1", "SPOT peptide array binding signal intensity": 1}
    ]},
    {"target": "ScHse1", "assay": "SPOT peptide array binding signal intensity (averaged, normalized) (arbitrary units (background-subtracted, floor 0; scale differs between SH3 domains)); higher = stronger binding of the SH3 domain to the peptide", "method_in_brief": "as §1", "values": [
      {"binder": "B1", "SPOT peptide array binding signal intensity": 469}
    ]},
    {"target": "ScLsb1", "assay": "SPOT peptide array binding signal intensity (averaged, normalized) (arbitrary units (background-subtracted, floor 0; scale differs between SH3 domains)); higher = stronger binding of the SH3 domain to the peptide", "method_in_brief": "as §1", "values": [
      {"binder": "B1", "SPOT peptide array binding signal intensity": 4.5}
    ]},
    {"target": "ScLsb2", "assay": "SPOT peptide array binding signal intensity (averaged, normalized) (arbitrary units (background-subtracted, floor 0; scale differs between SH3 domains)); higher = stronger binding of the SH3 domain to the peptide", "method_in_brief": "as §1", "values": [
      {"binder": "B1", "SPOT peptide array binding signal intensity": 7}
    ]},
    {"target": "ScLsb3", "assay": "SPOT peptide array binding signal intensity (averaged, normalized) (arbitrary units (background-subtracted, floor 0; scale differs between SH3 domains)); higher = stronger binding of the SH3 domain to the peptide", "method_in_brief": "as §1", "values": [
      {"binder": "B1", "SPOT peptide array binding signal intensity": 420}
    ]},
    {"target": "ScLsb4", "assay": "SPOT peptide array binding signal intensity (averaged, normalized) (arbitrary units (background-subtracted, floor 0; scale differs between SH3 domains)); higher = stronger binding of the SH3 domain to the peptide", "method_in_brief": "as §1", "values": [
      {"binder": "B1", "SPOT peptide array binding signal intensity": 5}
    ]},
    {"target": "ScMyo3", "assay": "SPOT peptide array binding signal intensity (averaged, normalized) (arbitrary units (background-subtracted, floor 0; scale differs between SH3 domains)); higher = stronger binding of the SH3 domain to the peptide", "method_in_brief": "as §1", "values": [
      {"binder": "B1", "SPOT peptide array binding signal intensity": 2}
    ]},
    {"target": "ScMyo5", "assay": "SPOT peptide array binding signal intensity (averaged, normalized) (arbitrary units (background-subtracted, floor 0; scale differs between SH3 domains)); higher = stronger binding of the SH3 domain to the peptide", "method_in_brief": "as §1", "values": [
      {"binder": "B1", "SPOT peptide array binding signal intensity": 1.5}
    ]},
    {"target": "ScNbp2", "assay": "SPOT peptide array binding signal intensity (averaged, normalized) (arbitrary units (background-subtracted, floor 0; scale differs between SH3 domains)); higher = stronger binding of the SH3 domain to the peptide", "method_in_brief": "as §1", "values": [
      {"binder": "B1", "SPOT peptide array binding signal intensity": 91.5}
    ]},
    {"target": "ScPex13", "assay": "SPOT peptide array binding signal intensity (averaged, normalized) (arbitrary units (background-subtracted, floor 0; scale differs between SH3 domains)); higher = stronger binding of the SH3 domain to the peptide", "method_in_brief": "as §1", "values": [
      {"binder": "B1", "SPOT peptide array binding signal intensity": "≤ 0"}
    ]},
    {"target": "ScRvs167", "assay": "SPOT peptide array binding signal intensity (averaged, normalized) (arbitrary units (background-subtracted, floor 0; scale differs between SH3 domains)); higher = stronger binding of the SH3 domain to the peptide", "method_in_brief": "as §1", "values": [
      {"binder": "B1", "SPOT peptide array binding signal intensity": 2.17}
    ]},
    {"target": "ScSho1", "assay": "SPOT peptide array binding signal intensity (averaged, normalized) (arbitrary units (background-subtracted, floor 0; scale differs between SH3 domains)); higher = stronger binding of the SH3 domain to the peptide", "method_in_brief": "as §1", "values": [
      {"binder": "B1", "SPOT peptide array binding signal intensity": 230}
    ]},
    {"target": "ScSla1-D1-D2", "assay": "SPOT peptide array binding signal intensity (averaged, normalized) (arbitrary units (background-subtracted, floor 0; scale differs between SH3 domains)); higher = stronger binding of the SH3 domain to the peptide", "method_in_brief": "as §1", "values": [
      {"binder": "B1", "SPOT peptide array binding signal intensity": 510}
    ]},
    {"target": "ScSla1-D3", "assay": "SPOT peptide array binding signal intensity (averaged, normalized) (arbitrary units (background-subtracted, floor 0; scale differs between SH3 domains)); higher = stronger binding of the SH3 domain to the peptide", "method_in_brief": "as §1", "values": [
      {"binder": "B1", "SPOT peptide array binding signal intensity": 8.5}
    ]},
    {"target": "SpAbp1-D1", "assay": "SPOT peptide array binding signal intensity (averaged, normalized) (arbitrary units (background-subtracted, floor 0; scale differs between SH3 domains)); higher = stronger binding of the SH3 domain to the peptide", "method_in_brief": "as §1", "values": [
      {"binder": "B1", "SPOT peptide array binding signal intensity": 249}
    ]},
    {"target": "SpBbc1", "assay": "SPOT peptide array binding signal intensity (averaged, normalized) (arbitrary units (background-subtracted, floor 0; scale differs between SH3 domains)); higher = stronger binding of the SH3 domain to the peptide", "method_in_brief": "as §1", "values": [
      {"binder": "B1", "SPOT peptide array binding signal intensity": "≤ 0"}
    ]},
    {"target": "SpBzz1-D1", "assay": "SPOT peptide array binding signal intensity (averaged, normalized) (arbitrary units (background-subtracted, floor 0; scale differs between SH3 domains)); higher = stronger binding of the SH3 domain to the peptide", "method_in_brief": "as §1", "values": [
      {"binder": "B1", "SPOT peptide array binding signal intensity": 41}
    ]},
    {"target": "SpBzz1-D2", "assay": "SPOT peptide array binding signal intensity (averaged, normalized) (arbitrary units (background-subtracted, floor 0; scale differs between SH3 domains)); higher = stronger binding of the SH3 domain to the peptide", "method_in_brief": "as §1", "values": [
      {"binder": "B1", "SPOT peptide array binding signal intensity": "≤ 0"}
    ]},
    {"target": "SpCyk3", "assay": "SPOT peptide array binding signal intensity (averaged, normalized) (arbitrary units (background-subtracted, floor 0; scale differs between SH3 domains)); higher = stronger binding of the SH3 domain to the peptide", "method_in_brief": "as §1", "values": [
      {"binder": "B1", "SPOT peptide array binding signal intensity": "≤ 0"}
    ]},
    {"target": "SpHof1", "assay": "SPOT peptide array binding signal intensity (averaged, normalized) (arbitrary units (background-subtracted, floor 0; scale differs between SH3 domains)); higher = stronger binding of the SH3 domain to the peptide", "method_in_brief": "as §1", "values": [
      {"binder": "B1", "SPOT peptide array binding signal intensity": 89.5}
    ]},
    {"target": "SpHof1-2", "assay": "SPOT peptide array binding signal intensity (averaged, normalized) (arbitrary units (background-subtracted, floor 0; scale differs between SH3 domains)); higher = stronger binding of the SH3 domain to the peptide", "method_in_brief": "as §1", "values": [
      {"binder": "B1", "SPOT peptide array binding signal intensity": "≤ 0"}
    ]},
    {"target": "SpHof1-3", "assay": "SPOT peptide array binding signal intensity (averaged, normalized) (arbitrary units (background-subtracted, floor 0; scale differs between SH3 domains)); higher = stronger binding of the SH3 domain to the peptide", "method_in_brief": "as §1", "values": [
      {"binder": "B1", "SPOT peptide array binding signal intensity": 247}
    ]},
    {"target": "SpHse1", "assay": "SPOT peptide array binding signal intensity (averaged, normalized) (arbitrary units (background-subtracted, floor 0; scale differs between SH3 domains)); higher = stronger binding of the SH3 domain to the peptide", "method_in_brief": "as §1", "values": [
      {"binder": "B1", "SPOT peptide array binding signal intensity": 112}
    ]},
    {"target": "SpLsb1", "assay": "SPOT peptide array binding signal intensity (averaged, normalized) (arbitrary units (background-subtracted, floor 0; scale differs between SH3 domains)); higher = stronger binding of the SH3 domain to the peptide", "method_in_brief": "as §1", "values": [
      {"binder": "B1", "SPOT peptide array binding signal intensity": 3.75}
    ]},
    {"target": "SpLsb4", "assay": "SPOT peptide array binding signal intensity (averaged, normalized) (arbitrary units (background-subtracted, floor 0; scale differs between SH3 domains)); higher = stronger binding of the SH3 domain to the peptide", "method_in_brief": "as §1", "values": [
      {"binder": "B1", "SPOT peptide array binding signal intensity": 224}
    ]},
    {"target": "SpMyo1", "assay": "SPOT peptide array binding signal intensity (averaged, normalized) (arbitrary units (background-subtracted, floor 0; scale differs between SH3 domains)); higher = stronger binding of the SH3 domain to the peptide", "method_in_brief": "as §1", "values": [
      {"binder": "B1", "SPOT peptide array binding signal intensity": 4.25}
    ]},
    {"target": "SpNbp2", "assay": "SPOT peptide array binding signal intensity (averaged, normalized) (arbitrary units (background-subtracted, floor 0; scale differs between SH3 domains)); higher = stronger binding of the SH3 domain to the peptide", "method_in_brief": "as §1", "values": [
      {"binder": "B1", "SPOT peptide array binding signal intensity": 78}
    ]},
    {"target": "SpPex13", "assay": "SPOT peptide array binding signal intensity (averaged, normalized) (arbitrary units (background-subtracted, floor 0; scale differs between SH3 domains)); higher = stronger binding of the SH3 domain to the peptide", "method_in_brief": "as §1", "values": [
      {"binder": "B1", "SPOT peptide array binding signal intensity": 2}
    ]},
    {"target": "SpRvs167", "assay": "SPOT peptide array binding signal intensity (averaged, normalized) (arbitrary units (background-subtracted, floor 0; scale differs between SH3 domains)); higher = stronger binding of the SH3 domain to the peptide", "method_in_brief": "as §1", "values": [
      {"binder": "B1", "SPOT peptide array binding signal intensity": 1.17}
    ]},
    {"target": "SpSla1-D1-D2", "assay": "SPOT peptide array binding signal intensity (averaged, normalized) (arbitrary units (background-subtracted, floor 0; scale differs between SH3 domains)); higher = stronger binding of the SH3 domain to the peptide", "method_in_brief": "as §1", "values": [
      {"binder": "B1", "SPOT peptide array binding signal intensity": 4}
    ]},
    {"target": "SpSla1-D3", "assay": "SPOT peptide array binding signal intensity (averaged, normalized) (arbitrary units (background-subtracted, floor 0; scale differs between SH3 domains)); higher = stronger binding of the SH3 domain to the peptide", "method_in_brief": "as §1", "values": [
      {"binder": "B1", "SPOT peptide array binding signal intensity": "≤ 0"}
    ]}
  ]
}
